# ChEMBL document CHEMBL3988442, “University of Dundee, Small-Polar-MMV Screening Library” (2021)
# In all, about 69,000 compounds went through this assay and about 1,000 (1.4%) showed an effect of 50% or more. This excerpt belongs to a sample that is enriched for strong results.
# System: Leishmania donovani
# Test: Leishmania intramacrophage assay
# Format: functional, organism-based
# Parameters: scale not given: in the data most compounds retested in dose-response had high values
smiles,measurement,setting,value
COc1ccc(CNC(=O)CCc2c(C)noc2C)cc1F,Percent Effect,"30.3 µM, […]",14.24%
c1ccc(Cc2nc(CNC3CCC4(CCNCC4)CC3)no2)cc1,Percent Effect,"30.3 µM, […]",-22.96%
CCOC(=O)N1CCN(C(=O)C2CC(=O)N(c3ccccc3Br)C2)CC1 (centres undefined),Percent Effect,"30.3 µM, […]",15.14%
Cc1ccccc1NCc1nc2n(n1)CCCCC2,Percent Effect,"30.3 µM, […]",-2.813%
Cc1c(Cl)cccc1NCc1nc2n(n1)CCCCC2,Percent Effect,"30.3 µM, […]",55.49%
Cc1ccc(Cl)cc1NCc1nc2n(n1)CCCCC2,Percent Effect,"30.3 µM, […]",5.268%
Cl.Cl.O=C(NCc1cncc2c1CCN(Cc1cccc(F)c1)C2)C1CC1,Percent Effect,"30 µM, 30.03 µM",-3.8%
CC(NC(=O)NCCn1ccnc1)c1nncn1C (centres undefined),Percent Effect,"30.3 µM, […]",-59.34%
CCc1nc(NC(=O)NCCc2scnc2C)nn1C,Percent Effect,"30.3 µM, […]",-19.54%
CCCC1CCCN(Cc2csc(-c3cnn(C)c3)n2)CC1 (centres undefined),Percent Effect,"30 µM, 30.03 µM",-20.44%
CC1CCCN(Cc2csc(-c3ncccn3)n2)CC1 (centres undefined),Percent Effect,"30 µM, 30.03 µM",43.73%
CCCC1CCCN(Cc2csc(-c3ncccn3)n2)CC1 (centres undefined),Percent Effect,30 µM,77.24%
O=C1NC(c2cccnc2)=NC12CCN(CCCc1ccccc1)CC2,Percent Effect,"30.3 µM, […]",-4.495%
CC(CN1CCC2(CC1)N=C(c1cccnc1)NC2=O)c1ccccc1 (centres undefined),Percent Effect,"30.3 µM, […]",100.2%
CC1=NC2(CCN(CC(C)c3ccccc3)CC2)C(=O)N1 (centres undefined),Percent Effect,"30.3 µM, […]",10.6%
Cc1nc(CN2CCCC(CCc3c(F)cccc3F)C2)c[nH]1 (centres undefined),Percent Effect,"30 µM, 30.03 µM",47.92%
Cc1nc(CN2CCCC(CCc3ccc(F)c(F)c3)C2)c[nH]1 (centres undefined),Percent Effect,"30.3 µM, […]",65.39%
Cc1nc(CN2CCCC(CCc3ccc(F)cc3F)C2)c[nH]1 (centres undefined),Percent Effect,"30 µM, 30.03 µM",30.76%
COCC1CN(C(=O)Nc2cc(-n3cccc3)ccc2F)CCO1 (centres undefined),Percent Effect,"30.3 µM, […]",7.734%
CNC(=O)CN1CCOC(c2cccc(N)n2)C1 (centres undefined),Percent Effect,"30.3 µM, […]",18.21%
CN(Cc1nnc(C2CC2)n1C)C1CCN(Cc2nccn2C)C1 (centres undefined),Percent Effect,30 µM,20.02%
O=C(NCCc1nncn1C1CC1)C1(Cc2ccccc2)CCC1,Percent Effect,"30.3 µM, […]",8.956%
CN(C)CCN(Cc1ccccn1)Cc1ccnn1C1CCCCO1.O=C(O)CC(O)(CC(=O)O)C(=O)O (centres undefined),Percent Effect,"30.3 µM, […]",29.57%
CCCSc1nn(CCN(C)C)c2nc3sc(C)c(CC)c3c(=O)n12,Percent Effect,"30.3 µM, […]",45.45%
Cc1sc2nc(CCN)nc(N(CCN(C)C)CC3CCCO3)c2c1C (centres undefined),Percent Effect,"30.3 µM, […]",38.72%
Cc1sc2nc(CCN)nc(N(C)CCCC3CCCO3)c2c1C (centres undefined),Percent Effect,"30.3 µM, […]",63.54%
CCN(CCN(C)C)c1nc(CCN)nc2sc(C)c(C)c12,Percent Effect,"30.3 µM, […]",54.95%
CC(=O)N1CCc2c(nc(N(C)C)nc2N(C)CCCC2CCCO2)C1 (centres undefined),Percent Effect,"30.3 µM, […]",-1.539%
COCCN(CC1CC1)c1nc(CCN)nc2sc(C)c(C)c12,Percent Effect,"30.3 µM, […]",77.93%
Cc1nn(C2CCS(=O)(=O)C2)c(O)c1Cc1ccccc1 (centres undefined),Percent Effect,"30.3 µM, […]",20.59%
Cc1csc(CN(CC2CCCO2)C(=O)c2ccc(C)nc2C)n1 (centres undefined),Percent Effect,"30.3 µM, […]",-39.1%
Cc1cc(=O)n(C)cc1NC(=O)Cc1cccc(Cl)c1,Percent Effect,"30.3 µM, […]",-5.155%
CCOCC1CN(CC2CC2)Cc2nn(CC3CC3)cc21.O=C(O)C(F)(F)F (centres undefined),Percent Effect,"30.3 µM, […]",-3.875%
CNC(=O)c1ccc(C2CN(C(=O)c3cnn(C)c3)CCO2)nc1 (centres undefined),Percent Effect,"30.3 µM, […]",4.595%
CN(C)CCO[C@@H]1CC[C@H]2[C@H]1OCCN2C(=O)COc1ccccc1.O=C(O)C(F)(F)F,Percent Effect,"30 µM, 30.03 µM",28.35%
NS(=O)(=O)c1ccc(N2CCN(CCCc3cn[nH]c3)CC2)cc1,Percent Effect,"30.3 µM, […]",-5.312%
COc1ccc(S(=O)(=O)N2CCC[C@@H]3CN(C(=O)C4CC4)C[C@@H]32)cc1F,Percent Effect,"30.3 µM, […]",-21.4%
COc1cc(CNCc2ccco2)ccc1OCCO.Cl,Percent Effect,"30.3 µM, […]",36%
COc1cc(C(C)=O)ccc1OCCNCc1ccco1.Cl,Percent Effect,"30.3 µM, […]",31.62%
CCCc1ccc(OCCNCc2ccco2)c(OC)c1.Cl,Percent Effect,"30.3 µM, […]",65.86%
Cc1noc(CN(Cc2cccc(C#N)c2)Cc2ccco2)n1,Percent Effect,"30.3 µM, […]",-9.737%
O=C(c1cnccn1)N1CCN2C[C@H](OCC3CC3)C[C@H]2C1,Percent Effect,"30.3 µM, […]",-6.525%
Cc1cc(Cc2ccc(F)cc2)cc(C2CCCNC2)n1 (centres undefined),Percent Effect,"30.3 µM, […]",22.51%
Cc1cc(Cc2ccccc2F)cc(C2CCCNC2)n1 (centres undefined),Percent Effect,"30.3 µM, […]",9.469%
Cc1cc(Cc2ccccc2)cc(C2CCCNC2)n1 (centres undefined),Percent Effect,"30.3 µM, […]",19.14%
Cc1cc(Cc2ccccc2C)cc(C2CCCNC2)n1 (centres undefined),Percent Effect,"30.3 µM, […]",39.73%
Cc1cccc(Cc2cc(C)nc(C3CCCNC3)c2)c1 (centres undefined),Percent Effect,"30.3 µM, […]",59.44%
Cc1cc(Cc2cccc(C(F)(F)F)c2)cc(C2CCCNC2)n1 (centres undefined),Percent Effect,"30.3 µM, […]",91.42%
CC(O)CCN(C)C(=O)Nc1ccc(Br)cc1 (centres undefined),Percent Effect,"30.3 µM, […]",-0.06572%
Cc1ccc(CNC(=O)CN2CCCC(Cn3cncn3)C2)cc1 (centres undefined),Percent Effect,30 µM,15.14%
Nc1nc(N2CCCCCC2)ncc1C(=O)NCc1ccc(F)c(Cl)c1,Percent Effect,"30.3 µM, […]",1.039%
CC(CO)CSc1ncnc2[nH]ncc12 (centres undefined),Percent Effect,"30.3 µM, […]",-17.01%
O=C(O)C(F)(F)F.O=C(O)C(F)(F)F.O=C1COC2(CCN(Cc3cccnc3)CC2)CN1,Percent Effect,"30.3 µM, […]",22.41%
Cc1nc2c(c(NC(C)C)n1)CCN(C1CCOCC1)CC2.O=C(O)C(F)(F)F,Percent Effect,"30.3 µM, […]",14.91%
CC(C)Nc1nc2c(c(NC3CC3)n1)CCN(C(=O)C1CCOC1)CC2 (centres undefined),Percent Effect,"30.3 µM, […]",26.08%
CC(C)Nc1nc2c(c(NC3CC3)n1)CCN(C1CCOCC1)CC2,Percent Effect,"30.3 µM, […]",70.3%
CC(C)N(CCO)C(=O)C1CCC(=O)N(CCc2cccc(F)c2)C1 (centres undefined),Percent Effect,"30.3 µM, […]",21.22%
OCC1(Cc2ccc(Cl)cc2)CCN(Cc2cccnc2)CC1,Percent Effect,"30.3 µM, […]",13.26%
Cc1n[nH]c(C)c1NC(=O)Nc1cccnc1N1CCCC1,Percent Effect,"30.3 µM, […]",-22.16%
CSc1ccc2cc(CN(C)CCO)c(=O)[nH]c2c1,Percent Effect,"30.3 µM, […]",10.15%
CNCc1cn(C2CCN(CCC(C)c3ccccc3)CC2)nn1 (centres undefined),Percent Effect,"30.3 µM, […]",69.72%
COCc1cn(C2CCN(CCC(C)c3ccccc3)CC2)nn1 (centres undefined),Percent Effect,"30.3 µM, […]",15.55%
CC(CCN1CCC(n2cc(CCO)nn2)CC1)c1ccccc1 (centres undefined),Percent Effect,"30.3 µM, […]",17.91%
Cc1noc(C)c1CCCNC(=O)C1CCCN(C(=O)C2CC2)C1 (centres undefined),Percent Effect,"30.3 µM, […]",17.01%
CCSc1cc(C(=O)NCCNC(=O)Cc2ccccc2)ccn1,Percent Effect,"30.3 µM, […]",42.53%
CCSc1cc(C(=O)NCc2ccccc2O)ccn1,Percent Effect,"30 µM, 30.03 µM",52.62%
CCSc1cc(C(=O)NCc2ccc(C(=O)NC)cc2)ccn1,Percent Effect,"30.3 µM, […]",-0.2287%
CNCC(=O)N[C@H]1CN(c2nc(C)c3c(n2)CCCC3)C[C@@H]1C1CC1,Percent Effect,"30.3 µM, […]",61.72%
CNc1nc(N2C[C@H](NC(=O)CCOC)[C@@H](C3CC3)C2)nc2c1CCC2,Percent Effect,"30.3 µM, […]",20.37%
COCCC(=O)N[C@H]1CN(c2nc(C)c3c(n2)CCCC3)C[C@@H]1C1CC1,Percent Effect,"30.3 µM, […]",-3.355%
Cc1ccc(CN(C)C(=O)c2cnsn2)cc1,Percent Effect,"30.3 µM, […]",19.42%
CCn1nc(CC(C)C)cc1C(=O)N1CC(c2ccncc2)C1,Percent Effect,"30.3 µM, […]",24.78%
CCOCC(=O)NCCc1nc(C)cc(C(F)(F)F)n1,Percent Effect,"30.3 µM, […]",-29.08%
CCC(C(=O)NCc1nc(C)cc(C(F)(F)F)n1)n1cccn1 (centres undefined),Percent Effect,"30.3 µM, […]",13.87%
CCC(C(=O)NCCc1nc(C)cc(C(F)(F)F)n1)n1cccn1 (centres undefined),Percent Effect,"30.3 µM, […]",69.8%
O=C(CC1NC(N2CCc3ccccc3C2)=NC1=O)Nc1ccccc1 (centres undefined),Percent Effect,"30.3 µM, […]",4.892%
COCCC(=O)N1CCN(CC(C)C)c2nc(C)ccc2C1.O=C(O)C(F)(F)F,Percent Effect,"30.3 µM, […]",8.451%
CC1(NC(=O)Cc2cccs2)CCS(=O)(=O)C1 (centres undefined),Percent Effect,"30.3 µM, […]",19.51%
CC(C)CCn1nc2ccc(S(=O)(=O)N3CCOCC3)cn2c1=O,Percent Effect,"30.3 µM, […]",-38.47%
CC(C)Cn1nc2ccc(S(=O)(=O)N3CCC(C)CC3)cn2c1=O,Percent Effect,"30.3 µM, […]",58.76%
CCn1nc2ccc(S(=O)(=O)N3CCSCC3)cn2c1=O,Percent Effect,"30.3 µM, […]",8.958%
CCN(C)S(=O)(=O)N(Cc1cscn1)c1ccccc1,Percent Effect,"30.3 µM, […]",-18.14%
Cc1nc(C2CCCN2CCCS(N)(=O)=O)no1 (centres undefined),Percent Effect,30 µM,6.42%
Cn1cccc1-c1cc(C(=O)NCCCc2csc(N)n2)[nH]n1,Percent Effect,"30.3 µM, […]",54.27%
Cc1ccc(-c2cc(C(=O)NCCCc3csc(N)n3)[nH]n2)o1,Percent Effect,"30.3 µM, […]",-46.01%
Cc1ccc(-c2cc(C(=O)NCCCc3csc(N)n3)[nH]n2)s1,Percent Effect,"30.3 µM, […]",19.81%
Cc1ccc(N2CC[C@@H]3O[C@@H](COCc4cccnc4)CC[C@@H]32)nn1.O=C(O)C(F)(F)F.O=C(O)C(F)(F)F,Percent Effect,"30.3 µM, […]",-9.892%
CCN1CC2(CCNCC2)COc2ccccc2S1(=O)=O.O=C(O)C(F)(F)F,Percent Effect,"30 µM, 30.03 µM",13.53%
CC(C)c1ccc(OCn2ccc(C(=O)N3CCCC3)n2)cc1,Percent Effect,"30 µM, 30.03 µM",59.3%
O=C(c1ccn(COc2ccc(F)cc2)n1)N1CCCC1,Percent Effect,"30.3 µM, […]",0.02157%
O=C(c1ccn(COc2ccc(F)cc2)n1)N1CCCCCC1,Percent Effect,"30.3 µM, […]",-66.53%
Cc1nsc(C(=O)NCCc2ccc(Cl)cc2)n1,Percent Effect,"30.3 µM, […]",25.28%
Cc1cnc(NCCCN2CCc3ccccc32)nc1,Percent Effect,"30.3 µM, […]",21.16%
CN(C)c1nc(NCCCN2CCc3ccccc32)ncc1F,Percent Effect,"30.3 µM, […]",50.82%
Cc1ccnc(NCCCN2CCc3ccccc32)n1,Percent Effect,"30.3 µM, […]",20.07%
CNC(=O)c1cccc(NC(=O)CN2CCN(S(C)(=O)=O)CC2)c1,Percent Effect,"30 µM, 30.03 µM",9.767%
Cc1ccc(OCC(=O)N(C)Cc2cccc(F)c2)cn1,Percent Effect,"30.3 µM, […]",34.51%
CSC(C)(C)CNC(=O)NC1CCN(CC2CC2)C1 (centres undefined),Percent Effect,"30.3 µM, […]",2.957%
O=C(NC1CCN(CC2CC2)C1)N1CCC(OC2CCCCC2)CC1 (centres undefined),Percent Effect,"30.3 µM, […]",53.02%
O=C(NC1CCN(CC2CCCC2)C1)N1CCC(OCC2CC2)CC1 (centres undefined),Percent Effect,"30.3 µM, […]",32.77%
NC(=O)C1CCN(C(=O)NC2CCN(CC3CCCC3)C2)CC1 (centres undefined),Percent Effect,"30.3 µM, […]",54.02%
O=C(CCN1CCOCC1)NC1CCCN(CC2CCCCC2)C1 (centres undefined),Percent Effect,"30.3 µM, […]",10.41%
O=C(CCN1CCCCO1)NC1CCCN(CC2CCCCC2)C1 (centres undefined),Percent Effect,"30.3 µM, […]",-1.788%
COc1ncccc1C(=O)N1CCCC1c1c(C)n[nH]c1C (centres undefined),Percent Effect,"30.3 µM, […]",18%
